Source: PubChem BioAssay AID2216 (Broad Institute, 2009)
The whole screen tested about 300,000 compounds, of which about 3,300 (1.1%) were called active. Another 6% or so got no clear call; they are omitted.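 Rule for the calls: active = more than half of the replicate wells show a fall in the fluorescence ratio signal beyond about 16% (limit read from the data, passing the limit was not always enough); inconclusive = exactly half of the replicate wells pass the set limit; inactive = fewer than half of replicates pass the limit.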 The entries come from a sample that favours actives as a whole.

Each compound was assayed on Ran GTPase (GTP-bound) - importin-beta complex (assay: inhibitors of RanGTP-importin-beta interaction, primary screen, biochemical, FRET, CFP-Ran, YFP-importin-beta, homogeneous (AID 2216;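 note: 0% = DMSO wells and 100% = Ran loaded with GDP instead of GTP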)). Conditions: cell-free CFP-Ran/YFP-importin-beta FRET ratio; active compounds read high; concentration not given here.

inhibition, inactive:
COc1ccc(-n2nnnc2CNC(=O)c2ccc3ccccc3c2)cc1 3.81%, Cc1ccc(C(=O)NC(=S)NCCN2CCOCC2)cc1 -2.12%, CCCCN(C(=O)CCNC(=O)NC12CC3CC(CC(C3)C1)C2)c1c(N)n(CCCC)c(=O)[nH]c1=O 0.758%, COc1ccc2c(c1)C(=O)Nc1cc(Cl)ccc1N2 1.28%, CSc1nsc(NC(=O)Nc2ccccc2)n1 1.6%, O=C(CSc1nc(=O)n2ccccc2n1)Nc1ccc2c(c1)OCCO2 0.244%, COc1cc(C2C(C#N)=C(N)Oc3n[nH]c(-c4ccccn4)c32)cc(OC)c1OC (stereo unspecified) -0.727%, Cc1ccc2nnn(Cc3cccc(C(C)(C)C)c3O)c2c1 9.31%, CCOc1ccc(-c2cc(C(=O)N/N=C/c3ccc(O)cc3)c3ccccc3n2)cc1 2.59%, COC(=O)C1=CN(C)C=C(C(=O)OC)C1c1ccc(Cl)cc1Cl 2.63%, COc1ccc(-c2csc3ncnc(N4CCN(S(=O)(=O)c5cccc(F)c5)CC4)c23)cc1 -3.81%, CCC(CC)c1nnc(NC(=O)C2=COCCO2)s1 -0.607%, Cc1cc(Nc2ccccc2)n(C(=O)c2ccc(N)cc2)n1 11.7%, COc1ccccc1C(=O)NC(=O)COC(=O)c1ccco1 1.31%, CC(=O)NC(CC(=O)Nc1cccc(S(=O)(=O)N2CCCC2)c1)c1ccccc1 (stereo unspecified) 0.238%, CCN1CCN(C(=O)N(Cc2ccc(Cl)cc2)S(=O)(=O)c2ccc(C)cc2)CC1 9.84%, CC1CC(C)(C)CC2(C1)NC(=O)N(CC(=O)Nc1nccs1)C2=O (stereo unspecified) -1.02%, CCOC(=O)c1c(NC(=S)Nc2ccccc2C)sc2c1CCC2 -2.16%, CC(=O)c1ccc(NC(=O)CSC(=S)N2CCCC2)cc1 -0.968%, O=S(=O)(c1cccc(Cn2nnc(-c3ccc(F)cc3)n2)c1)N1CCOCC1 5.68%, CCCn1nc(NS(=O)(=O)c2ccccc2)c2cc3cc(C)ccc3nc21 -1.51%, CCCc1cc(=O)oc2c(C)c(OCC(=O)NCc3ccccn3)ccc12 0.0468%, CC(C)N(Cc1ccccc1)C(=O)COC(=O)c1ccccc1SCC(=O)N1CCCC1 -1.94%, O=C(CCC1CCCN(C(=O)c2ccc(F)c(F)c2)C1)N1CCN(c2ccccn2)CC1 (stereo unspecified) 2.85%, COc1cc(SC)ccc1C(=O)Nc1cc(C)ccn1 -5.84%

inhibition, active:
N#CC1=C(N)Oc2cc(O)ccc2C1C1CCCCC1 (stereo unspecified) 140%, Cc1cccn2c(=O)c3cc(C#N)c(=O)n(CCCN4CCOCC4)c3nc12 117%, Cc1nc(Nc2ccccc2F)c2nnn(Cc3ccccc3Cl)c2n1 35.1%, CCOC(=O)c1c(NC(=S)Nc2ccccc2)sc2c1CCN(C)C2 70%, COc1ccccc1/C=C/C1=NC(=C\N(C)C)/C(=O)O1 37%, CCOc1ccc2nc(NCCNS(=O)(=O)c3ccccc3)c(C#N)cc2c1 127%
